A selection: hits, their analogues and other compounds. The true share with any hit is near 2.9%.
POLK inh – qHTS for Inhibitors of Polymerase Kappa. DNA polymerase kappa (Homo sapiens), Q9UBT6. Potency, µM (series often up to 107 µM), inactives show at the highest dose activity, negative = inhibition, actives largely listed as inhibitors. purified Pol kappa, fluorescent DNA synthesis assay, 10 min. 0.53% of 400,000 active; also: potency is read from the fitted curve at half-maximal effect; % is scaled to controls: 0 for no effect and ±100 for the full control effect
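First, compounds were pin-transferred onto 10 nM Pol kappa. After 15 min at room temperature, substrate was added to 50 nM final. Fluorescence was then measured kinetically at 0 and 10 min.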
PI5P4K alpha inh – qHTS for Inhibitors of phosphatidylinositol 5-phosphate 4-kinase (PI5P4K); 1.2% of 330,000 active; PI5P4Kalpha enzyme, ADP-Glo luminescence, 60 min; hits give low values; Phosphatidylinositol 5-phosphate 4-kinase type-2 alpha (Homo sapiens), P48426; max response, %; AID 652105, 2013; active = max response of -50% or lower; inconclusive = between -30% and -50%; inactive = -30% or higher; also: value at the top dose of about 77 µM; % is scaled to controls: 0 for no effect and ±100 for the full control effect
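qHTS, 1536-well: enzyme/substrate mix, compound by pin tool, 5 microM ATP final; RT 60 min; ADP-Glo reagents 1 (45 min) then 2 (30 min); luminescence.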
POLB inh – qHTS Assay for Inhibitors of DNA Polymerase Beta | Pol beta primer extension/strand displacement, fluorescence kinetic | AID 485314, 2010 | P06746 | Potency, µM (highest dose often 114 µM), for the others: top-dose activity change, negative = inhibition, most hits filed as inhibitors | 1.3% of 340,000 active; also: potency is read from the fitted curve at half-maximal effect; % is scaled to controls: 0 for no effect and ±100 for the full control effect
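10 nM enzyme + cpd, 15 min RT; start with substrate 50 nM final; read 0 min and after 10 min RT. Corrected, normalized data; 4-parameter Hill curve fit.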
POLI inh – qHTS for Inhibitors of Polymerase Iota; DNA polymerase iota (Homo sapiens), Q9UNA4; Pol iota fluorescent replication assay, 10 min; Potency, µM (highest dose often 115 µM), for the others: at the top dose activity, negative = inhibition, usual class: inhibitors; 1% of 390,000 active; AID 588590, 2011; also: potency is read from the fitted curve at half-maximal effect
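Pol iota at 10 nM preincubated 15 min with compounds at room temperature; reaction started with fluorescent substrate, 50 nM final. Fluorescence read kinetically at 0 and 10 min; buffer-only wells as negative control.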
POLH inh – qHTS for Inhibitors of Polymerase Eta. Potency, µM (doses to about 114 µM), for inactives: top-dose activity change, negative = inhibition, hits mostly inhibitors. AID 588591, 2011. recombinant Pol eta, fluorescent DNA replication assay. 1.2% of 390,000 active; also: potency is read from the fitted curve at half-maximal effect; % is scaled to controls: 0 for no effect and ±100 for the full control effect
Target sequence (Q9Y253 whole entry, looked up): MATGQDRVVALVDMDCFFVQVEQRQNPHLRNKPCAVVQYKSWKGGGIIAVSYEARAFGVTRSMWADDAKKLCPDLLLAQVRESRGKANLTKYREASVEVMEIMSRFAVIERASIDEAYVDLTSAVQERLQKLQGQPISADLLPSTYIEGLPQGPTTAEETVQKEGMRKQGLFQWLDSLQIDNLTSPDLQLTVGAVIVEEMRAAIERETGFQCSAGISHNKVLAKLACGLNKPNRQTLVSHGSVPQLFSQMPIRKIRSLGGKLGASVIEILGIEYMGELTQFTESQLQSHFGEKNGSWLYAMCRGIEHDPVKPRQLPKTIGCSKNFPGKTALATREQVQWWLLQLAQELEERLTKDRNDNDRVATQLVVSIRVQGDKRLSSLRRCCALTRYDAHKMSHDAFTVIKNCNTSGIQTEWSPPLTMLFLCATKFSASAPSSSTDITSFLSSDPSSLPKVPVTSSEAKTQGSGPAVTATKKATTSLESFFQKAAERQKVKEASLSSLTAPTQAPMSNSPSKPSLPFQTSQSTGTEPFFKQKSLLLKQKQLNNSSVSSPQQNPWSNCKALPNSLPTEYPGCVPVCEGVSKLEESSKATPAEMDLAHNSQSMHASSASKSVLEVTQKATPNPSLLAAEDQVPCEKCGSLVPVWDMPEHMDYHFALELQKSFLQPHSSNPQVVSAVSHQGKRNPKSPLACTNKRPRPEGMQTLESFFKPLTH
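Pol eta at 10 nM preincubated with compounds 15 min at room temperature; reaction started with fluorescent substrate (50 nM final) and read kinetically at 0 and 10 min.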
12-LOX inh – Primary qHTS assay for inhibitors of human arachidonate 12S-lipoxygenase (ALOX12): Round 2 | Polyunsaturated fatty acid lipoxygenase ALOX12 (Homo sapiens), P18054 | purified 12hLO, xylenol orange hydroperoxide absorbance | Potency, µM (highest dose often 108 µM), inactives show at the top dose activity change, negative = inhibition, actives largely listed as inhibitors | 1.1% of 580,000 active; also: potency is read from the fitted curve at half-maximal effect; % is scaled to controls: 0 for no effect and ±100 for the full control effect
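Purified human 12hLO at 150 nM in 25 mM Hepes, 0.01% Triton X-100, pH 7.0, preincubated 15 min at room temperature with compound. Reaction started with 40 uM arachidonic acid, 30 min at room temperature. Hydroperoxide measured by Fe-xylenol orange, 573/405 nm absorbance ratio.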
* marks the source's active call; other numbers are inactive results; i = inactive; ? = inconclusive; · = no result given; [ ] = another dose, or the depositor's remark. Unless noted, calls follow the shape of the dose curve; as a rule, active = well fitted inhibition curve with a large enough effect; inconclusive = small, poorly fitted or top-dose-only effect, or another doubt; inactive = no such curve, though single readings can be large or run the other way.

SMILES | POLK inh | PI5P4K alpha inh | POLB inh | POLI inh | POLH inh | 12-LOX inh
CC(C)(C)C(=O)N1CCC(c2nn(-c3ccccc3)c(=O)[nH]2)CC1 | · | · | · | · | · | 61%[176 µM]
CCCCOC(=O)c1ccc(NC(=O)c2cc(=O)c3cc(C)c(C)cc3o2)cc1 | · | · | · | · | · | 12%
O=C(/C=C/c1ccco1)NC(=S)Nc1cccc(-c2nc3ccccc3o2)c1 | 79µM* | -64* | 28µM* | ? | 32µM* | ?
O=C(c1ccccc1F)N1CCn2c(nnc2-c2ccc(Cl)cc2)C1 | · | · | · | · | · | -3%[6.33 µM]
O=C(Cn1ccc(=O)[nH]c1=O)N1C[C@H]2CC[C@@H]1CN(Cc1cscn1)C2 | · | · | · | · | · | 8.9µM*
Cc1ccc(Cl)cc1NC(=O)CC1SCCNC1=O (configuration not stated) | · | · | · | · | · | -4%
O=C(Nc1ccc(Cl)cc1F)c1ccc(COc2c(F)c(F)c(F)c(F)c2F)o1 | -32% | -24 | 45µM* | -15% | 20µM* | 291%
O=C(Nc1ccccc1O)c1ccc2c(c1)C(=O)N(N1C(=O)c3ccccc3C1=O)C2=O | -13% | -17 | 28µM* | 7% | -20% | -8%
CCc1ccc2[nH]c(=O)c(CN(Cc3ccccc3)Cc3nnnn3Cc3ccco3)cc2c1 | -11% | 6 | 2% | ? | -23% | 9%
O=C(Nc1ccccc1Cl)C(Cl)C(=O)c1ccccc1 (configuration not stated) | 0% | -28 | 2% | 113% | 4% | 20µM*
O=C(Cc1ccccc1)NC1(O)C(=O)c2ccccc2C1=O | -1% | -5 | 31% | 7.1µM* | ? | ?
COc1cc(/C=N/NC(=O)c2ccc3nc[nH]c3c2)cc(OC)c1OC(C)=O | · | -8 | · | · | 9% | 12%
Cc1cc(C)cc(NC(=O)c2oc3ccc4c(c3c2C)C(=O)CC(C)(C)O4)c1 | 0% | · | -8% | 17% | -15% | -5%
Cc1cccc(OCCCCc2c(C)n[nH]c2C)c1 | -7% | · | 20% | ? | -12% | ?
Nc1c(Br)cc(Br)c2cccnc12 | 4% | · | · | 8.9µM* | · | ·
COc1ccc(Br)cc1C[N+]1(C)CCCCC1 | · | · | · | · | · | 16µM*
CC(N)(C(=O)O)c1ccc(P(=O)(O)O)cc1 (configuration not stated) | 6%[19.4 µM] | · | · | · | · | 7%
Cc1ccccc1CN1CCN(Cn2nc(C)c3ccccc3c2=O)CC1 | · | · | · | · | · | -29%
CCOC(=O)c1cc2c(ccc3ccccc32)oc1=O | -2% | 3 | -2% | 56% | -5% | -6%
COc1cccc(C(=O)NCCc2csc(-c3ccccn3)n2)c1 | · | · | · | · | · | 20%
O=C1NC[C@H](CCCCN2C[C@H](Cc3ccc(O)cc3)N(CC3CCCCC3)C(=O)C2=O)N(CCC2CCCCC2)C1=O | · | 0 | · | · | · | ?
O=C(NCc1ccnc(OCC(F)(F)F)c1)c1ccco1 | · | · | · | · | · | 20%
O=C(NCC1Cn2cccc2CN1Cc1ccccc1)c1cncc(Br)c1 (configuration not stated) | · | · | · | · | · | 106%
COC(=O)C1=C(C)N(Cc2ccco2)C(=O)C1 | 45µM* | 1 | -17% | 11µM* | 13µM* | ?
O=C(OCc1nnc(-c2ccccc2)o1)c1ccc([N+](=O)[O-])s1 | -33% | 1 | · | ? | 56µM* | 140%
SMILES | POLK inh | PI5P4K alpha inh | POLB inh | POLI inh | POLH inh | 12-LOX inh
CN(C)c1ccc(N=c2sc3ccccc3n2C)cc1 | -11% | · | -1% | 6% | -14% | ?
COC(=O)c1ccccc1NC(=O)COc1ccccc1[N+](=O)[O-] | 4% | -3 | 26% | 63% | 2% | 19%
CC(=O)c1ccc(NS(=O)(=O)c2cccc(C(=O)Nc3ccccc3C(=O)O)c2)cc1 | -8% | -19 | 14% | -13% | -3% | 32µM*
Cc1nn(C)c(C)c1NC(=O)CCl | 4% | 0 | -8% | ? | -3% | 14µM*
COc1ccc(S(=O)(=O)NNC(=O)Cc2csc(C)n2)cc1[N+](=O)[O-] | ? | ? | · | 50µM* | ? | -7%
Cc1[nH]c(=S)sc1Cc1ccc(Cl)c(Cl)c1 | · | · | 13% | · | · | 32µM*
O=c1cc[nH]c2c1ccc1c(=O)cc[nH]c12 | ? | ? | -23% | ? | 28µM* | 0%
Cc1ccc(NC(=S)/C(C#N)=C2/Nc3ccccc3S2)cc1 | · | -27 | · | · | 40µM* | 13µM*
COc1cccc(CN2CCC(Cc3ncc(C)n3CC3CC3)C2)c1OC (configuration not stated) | · | · | · | · | · | 105%
Cc1cc(/C=C2/C(=N)N3C(=NC2=O)SN=C3S(C)(=O)=O)c(C)n1-c1ccc(F)cc1 | ? | -64* | -13% | -7% | ? | ?
CCN1CCN(CCNC(=O)c2ccc3nc(-c4ccccc4)c(-c4ccccc4)nc3c2)CC1 | · | · | · | · | · | -8%
COc1cccc(/C=C(/C#N)C(=O)c2c(Cl)cccc2Cl)c1OC | · | · | · | · | · | 20µM*
CCOC(=O)c1c(C)oc(=O)c(CC)c1O | · | 4 | · | · | -9% | -6%
N#CC1=C(N)SC(N)=C(C#N)C1c1cccc(Oc2ccccc2)c1 | ? | · | 3% | ? | -16% | 14µM*
Cc1ccsc1CNC(=O)/C=C/c1ccncc1 | · | · | · | · | · | 4%
CCOc1ccc(Nc2nc(-c3ccccc3)c(C(=O)Nc3cccnc3)s2)cc1 | · | · | · | · | · | 14%
CC(C)OC(=O)CC(=O)c1sc2nc3c(cc2c1N)CN(C)CC3 | ? | -25 | 40µM* | 11µM* | ? | ·
COc1cc(CNc2ncn[nH]2)ccc1OCc1ccccc1 | · | · | · | · | · | 10%
O=C(CSc1nc2ccccc2s1)Nc1cc(S(=O)(=O)N2CCOCC2)ccc1O | -12% | ? | 10% | ? | -13% | 22µM*
O=c1cc(-c2ccco2)oc2c1ccc1ccccc12 | -9% | -20 | 18µM* | 39% | ? | -4%
Cc1ccccc1CN1C(=O)CS/C1=N/N=C/c1ccco1 | -7% | -23 | ? | ? | 6% | 40µM*

Screening data from PubChem BioAssay.
